# Screening results as filed in PubChem BioAssay.
# T cruzi growth-1 – T. cruzi intracellular proliferation inhibitors, primary screen, cell-based, beta-gal Tulahuen parasites, NIH3T3 host, luminescence | inhibition, % at 8.34 µM | actives 5.9% (n = 77,000) | AID 624255, 2012 | T. cruzi beta-gal in NIH3T3, GalScreen luminescence, 90 h;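 active = mean inhibition above about 93%, with at least 55% of replicates each passing it, limit read from the data, passing the limit was not always enough; inconclusive = only one of those two conditions holds; inactive = neither condition holds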
# C diff growth – C. difficile growth inhibitors, primary screen, HTS; Clostridium difficile clinical isolate growth, OD600, 24 h; stronger effect = lower value; growth activity, negative = inhibition, % at 16 µg/mL (by protocol); actives 0.25% (n = 86,000); AID 1259249, 2017;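 active = mean growth activity at or below -80% and every replicate also at or below -80%; inconclusive = mean at or below -80% but some replicate above -80%; inactive = mean growth activity above -80%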;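 note: 0% = DMSO wells and -100% = levofloxacin 16 µg/mL wells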
# T cruzi growth-2 – T. cruzi intracellular proliferation inhibitors, confirmation, cell-based, NIH3T3 host, beta-gal parasite, luminescence, cherry-pick | inhibition, % at 8.35 µM | shares compounds with T cruzi growth-1 | T. cruzi beta-gal in NIH3T3, GalScreen luminescence, 90 h | actives 72% (n = 5,600);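 active = mean replicate inhibition above about 95% and at least 55% of replicates individually reaching it, limit read from the data; inconclusive = only one of the two criteria is met; inactive = neither criterion is met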
# T cruzi growth-3 – inhibitors of intracellular T. cruzi replication, confirmation, NIH3T3 host cells, beta-gal parasites, cherry-pick, set 2. shares compounds with T cruzi growth-1. T. cruzi beta-gal in NIH3T3, GalScreen luminescence, 90 h. inhibition, % at 2.09 µM. actives 21% (n = 5,600). AID 651740, 2012;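 active = mean inhibition above about 95%, with at least 55% of replicates also reaching it, limit read from the data; inconclusive = meets just one of the two conditions; inactive = meets neither condition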;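 note: plate controls were neutral control median for no effect and positive control median for full effect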
# 3T3 cytotox – cytotoxicity in mouse NIH/3T3 fibroblasts, confirmation, cytotoxicity control for T. cruzi proliferation inhibitor project, cell-based, cherry-pick, single point. shares compounds with T cruzi growth-1. NIH/3T3 viability, CellTiter-Glo ATP luminescence, 90 h. cytotoxicity (signal decrease), % at 8.35 µM. actives 14% (n = 5,600);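 active = mean signal decrease across replicates above about 35% based on untreated-well scatter, with enough replicates individually passing, limit read from the data; inconclusive = no rule stated though some were filed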;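 note: 0% = median of neutral control wells and 100% = median of positive control wells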
# NIH3T3 tox 2 – NIH/3T3 fibroblast cytotoxicity, confirmation, cytotoxicity control, cell-based, cherry-pick, single point, set 2; actives 56% (n = 5,600); AID 651744, 2012; shares compounds with T cruzi growth-1; inhibition, % at 24.9 µM; NIH/3T3 viability, CellTiter-Glo ATP luminescence, 90 h;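 active = mean loss of cell viability signal at or above a set limit, and enough replicates individually reaching it; inconclusive = meets only the mean limit or only the replicate share; inactive = meets neither condition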;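 note: 0% = median of neutral control wells and 100% = median of positive control wells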
# Numbers without * were called inactive; ? = inconclusive; nt = no result shown. Many of the other results were omitted from the sample, so hits are more common in it than they were.
SMILES,T cruzi growth-1,C diff growth,T cruzi growth-2,T cruzi growth-3,3T3 cytotox,NIH3T3 tox 2
C[C@H](CO)N1C[C@H](C)[C@H](CN(C)Cc2ccc(C(F)(F)F)cc2)Oc2ccc(NC(=O)CCN3CCOCC3)cc2CC1=O,?,5.4,-41.7,19.0,-5.3,2.7
CO[C@@H]1CN(C)C(=O)c2ccc(NC(=O)Nc3cccc(F)c3)cc2OC[C@H](C)NC[C@H]1C,102.1*,nt,5.9,10.5,-1.3,-15.8
C[C@H]1CN([C@@H](C)CO)S(=O)(=O)c2ccc(-c3ccc(C#N)cc3)cc2O[C@@H]1CN(C)C(=O)Nc1cc(F)ccc1F,108.1*,6.5,91.9,40.8,31.5,75.5*
CCS(=O)(=O)N1CCCCN2[C@H](CO)[C@@H](c3ccc(-c4ccc(C#N)cc4)cc3)[C@@H]2C1,19.0,0.6,nt,nt,nt,nt
C[C@H](CO)N1C[C@H](C)[C@H](CN(C)C(=O)c2ccc(F)cc2)Oc2ncc(C3=CCCC3)cc2C1=O,60.2,-5.2,nt,nt,nt,nt
CS(=O)(=O)Nc1ccc2c(c1)[C@H]1C[C@H](CC(=O)N3CCOCC3)O[C@@H](CO)[C@H]1O2,11.2,-0.8,nt,nt,nt,nt
O=C(C[C@H]1CC[C@H](NC(=O)c2ccncc2)[C@@H](CO)O1)NCc1ccncn1,nt,-2.9,nt,nt,nt,nt
C[C@@H]1CCCCO[C@H](CN(C)C(=O)Nc2ccccc2)[C@H](C)CN([C@@H](C)CO)C(=O)c2cc(NC(=O)Nc3ccccc3)ccc2O1,74.8,1.9,nt,nt,nt,nt
C/C=C/c1ccc2c(c1)O[C@H](CN(C)Cc1cccnc1)[C@@H](C)CN([C@@H](C)CO)S2(=O)=O,114.4*,-5.6,102.8*,105.2*,26.6,54.1*
C[C@H]1CCCCO[C@H](CN(C)S(=O)(=O)c2ccc(Cl)cc2)[C@@H](C)CN([C@@H](C)CO)C(=O)c2cc(NS(=O)(=O)c3ccccc3)ccc2O1,nt,0.2,nt,nt,nt,nt
C[C@H]1CN([C@@H](C)CO)S(=O)(=O)c2ccc(C3=CCCC3)cc2O[C@H]1CN(C)C(=O)C1CCC1,52.0,-5.7,nt,nt,nt,nt
N#C[C@@H]1[C@H](c2ccc(C#CC3CCCC3)cc2)[C@H](CO)N1C(=O)Nc1ccc(F)cc1,88.1,-3.9,nt,nt,nt,nt
CCC(=O)N1CCCCN2[C@H](CO)[C@H](c3ccc(C#Cc4cccnc4)cc3)[C@H]2C1,101.3*,-0.6,100.1*,39.5,3.6,-11.0
COc1cccc(CN(C)C[C@H]2OCc3ccccc3-c3ccccc3C(=O)N([C@@H](C)CO)C[C@H]2C)c1,?,5.6,87.3,11.2,5.7,-10.3
C[C@H]1CN([C@@H](C)CO)C(=O)c2cccc(NC(=O)c3ccncc3)c2O[C@H]1CN(C)Cc1ccc(C(=O)Nc2ccccc2N)cc1,nt,4.3,nt,nt,nt,nt
C[C@H](CO)N1C[C@H](C)[C@@H](CN(C)C(=O)Nc2cccc3ccccc23)Oc2ccc(NS(C)(=O)=O)cc2C1=O,36.0,-6.6,nt,nt,nt,nt
C[C@@H]1CN([C@@H](C)CO)C(=O)c2cc(NS(=O)(=O)c3ccc(F)cc3)ccc2O[C@@H](C)CCCCO[C@H]1CN(C)Cc1ccc2c(c1)OCO2,71.5,nt,nt,nt,nt,nt
O=C(Nc1ccc(F)cc1)N1CCCCN2[C@H](C1)[C@@H](c1ccc(-c3ccccc3F)cc1)[C@@H]2CO,85.4,41.3,nt,nt,nt,nt
N#C[C@H]1[C@H](c2ccccc2)[C@@H](CO)N1S(=O)(=O)c1cccc(F)c1,45.1,3.7,nt,nt,nt,nt
COCC(=O)N1[C@@H]2c3ccc(-c4ccc(F)cc4)c(=O)n3C[C@@H]2[C@@H](CO)[C@@H]1C(=O)Nc1ccccc1,2.3,-7.4,nt,nt,nt,nt
C[C@H](CO)N1C[C@H](C)[C@H](CN(C)C(=O)NC2CCCCC2)Oc2ncc(C#CC(C)(C)O)cc2C1=O,36.6,4.0,nt,nt,nt,nt
C[C@@H]1CCCCO[C@@H](CN(C)Cc2ccc(Cl)c(Cl)c2)[C@@H](C)CN([C@H](C)CO)C(=O)c2cc(NC(=O)Nc3ccc(F)cc3)ccc2O1,109.0*,nt,101.1*,108.5*,-6.3,-1.8
C[C@H]1CN([C@@H](C)CO)S(=O)(=O)c2ccc(-c3cccc(C#N)c3)cc2O[C@H]1CN(C)C(=O)c1ccc(F)cc1,103.3*,6.7,88.6,43.9,30.0,78.2*
OC[C@H]1[C@H](c2ccc(-c3ccccc3)cc2)[C@H]2CN(CCC(F)(F)F)CCCCN21,83.7,9.4,nt,nt,nt,nt
COc1ccccc1CN1CC[C@@H]2[C@@H](CO)Nc3ccc(-c4ccc(C(=O)N(C)C)cc4)cc3[C@@H]21,89.1,-16.1,nt,nt,nt,nt
SMILES,T cruzi growth-1,C diff growth,T cruzi growth-2,T cruzi growth-3,3T3 cytotox,NIH3T3 tox 2
C[C@@H]1CCCCO[C@H](CN(C)C(=O)Nc2ccc(F)cc2)[C@H](C)CN([C@@H](C)CO)C(=O)c2cc(NC(=O)C3CCCCC3)ccc2O1,?,5.5,97.4*,47.6,-1.9,17.7
CCNC(=O)[C@@H]1[C@@H](CO)[C@@H]2Cn3c(ccc(-c4ccccc4F)c3=O)[C@H]1N2C(=O)CC,-11.6,-1.4,nt,nt,nt,nt
O=C(NCC[C@H]1CC[C@H](NC(=O)C2CCC2)[C@@H](CO)O1)c1cnccn1,52.0,nt,nt,nt,nt,nt
C[C@H]1CN([C@@H](C)CO)S(=O)(=O)c2ccc(C3=CCCCC3)cc2O[C@@H]1CN(C)Cc1ccncc1,121.3*,12.3,95.8*,97.0*,53.0*,102.5*
C[C@H]1CN([C@@H](C)CO)S(=O)(=O)c2ccc(Br)cc2O[C@@H]1CN(C)S(=O)(=O)c1ccc(F)cc1,89.7,nt,nt,nt,nt,nt
C[C@H](CO)N1C[C@H](C)[C@H](CN(C)Cc2ccc(Oc3ccccc3)cc2)Oc2ccc(NC(=O)c3ccncc3)cc2CC1=O,102.4*,-14.0,102.2*,52.0,25.8,102.8*
CCCC#Cc1ccc([C@H]2[C@H]3CN(S(=O)(=O)Cc4ccccc4)CCCCN3[C@H]2CO)cc1,100.2*,11.1,103.8*,81.0,?,76.1*
O=C(Nc1ccc(F)cc1)N[C@@H]1CC[C@@H](CCNS(=O)(=O)c2cccc(Cl)c2)O[C@@H]1CO,-11.0,-7.6,nt,nt,nt,nt
OC[C@@H]1[C@H](c2ccc(C#Cc3ccccc3F)cc2)[C@@H]2CN(CC3CCOCC3)CCCCN12,105.3*,7.1,114.0*,59.2,?,105.1*
